# M18AAP inhibitor – blocks P. falciparum M18 aspartyl aminopeptidase | recombinant PfM18AAP, H-Glu-NHMec fluorogenic cleavage | inhibition, % at 7.35 µM | actives 1.2% (n = 290,000);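 active = inhibition above the campaign mean inhibition over all tested compounds plus 3 SD, cut at about 28% in these data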;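 note: 0% = plate median of test compound wells and 100% = 2 mM ZnCl2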
# beta cell repl – MIN6 beta-cell proliferation induction | MIN6 cells proliferation, ATPlite luminescence, 48 h; cells starved in 0.2% serum; 100% = growth in 10% serum | proliferation, % at 10 µM | actives 0.29% (n = 330,000) | AID 2380;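 active = compounds whose signal lies at least 3.5 SD above the mean of all wells on their plate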;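 note: 0% = DMSO-treated cells in low-serum medium and 100% = 10% serum control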
# SMARCA2 act – activators of SMARCA2 function. MG213 cells, MMTV-luciferase reporter, dexamethasone, overnight. activation, % at 9.1 µM. actives 1% (n = 370,000); in the data active = activation above about 7.8%;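 note: 0% = vehicle wells and 100% = reference activator wells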
# GASC-1 inh – inhibitors of human GASC-1 (JMJD2C) demethylase; inhibition, % at 2.35 µM; GST-JMJD2C(1-420) H3K9me3 demethylation, DELFIA europium; Q9H3R0; AID 2099; actives 0.069% (n = 330,000);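 active = more than half of a compound's replicate wells show inhibition beyond 50%, single wells judged on their own value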;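 note: signal counts dimethyl H3K9 product captured on neutravidin plate; 0% = median of DMSO wells and 100% = 0.3 times that DMSO median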
# Target sequence (Q9H3R0 1-420 limits assumed): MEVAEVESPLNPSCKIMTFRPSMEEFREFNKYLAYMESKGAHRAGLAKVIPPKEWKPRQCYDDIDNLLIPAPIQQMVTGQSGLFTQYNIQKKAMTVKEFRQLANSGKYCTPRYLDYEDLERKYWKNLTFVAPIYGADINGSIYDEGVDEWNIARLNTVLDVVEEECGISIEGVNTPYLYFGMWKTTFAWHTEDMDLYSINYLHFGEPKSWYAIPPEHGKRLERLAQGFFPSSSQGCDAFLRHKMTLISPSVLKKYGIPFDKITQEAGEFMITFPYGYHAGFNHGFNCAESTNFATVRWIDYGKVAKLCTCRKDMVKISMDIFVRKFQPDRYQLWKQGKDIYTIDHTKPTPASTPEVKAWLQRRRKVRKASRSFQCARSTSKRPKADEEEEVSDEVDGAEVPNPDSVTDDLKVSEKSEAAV
# ALR inh – blocks human ALR sulfhydryl oxidase activity | P55789 | purified ALR, DTT oxidation, H2O2 HRP-luminol luminescence | inhibition, % (concentration not given with the values) | actives 3.8% (n = 290,000) | AID 485317;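 active = mean replicate inhibition above about 79%, with every replicate also reaching it, limit read from the data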
# Target sequence (P55789 whole entry, looked up): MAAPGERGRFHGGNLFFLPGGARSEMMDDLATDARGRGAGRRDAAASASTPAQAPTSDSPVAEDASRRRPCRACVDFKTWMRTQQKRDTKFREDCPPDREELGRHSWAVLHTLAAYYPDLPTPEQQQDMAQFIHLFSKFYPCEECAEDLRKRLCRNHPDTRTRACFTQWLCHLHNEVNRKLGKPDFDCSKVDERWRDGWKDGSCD
# Granule exo inh – blocks lytic granule exocytosis; inhibition, % at 10 µM; actives 0.66% (n = 360,000); TALL-104 LAMP-1 surface exposure, flow cytometry; cells stimulated with thapsigargin and PMA; AID 651702;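 active = inhibition above about 55%, limit read from the data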
# The depositor's hits bear a star; / = no result shown. Hits are enriched below; roughly 5.4% of the tested compounds scored in any of these assays.
SMILES,M18AAP inhibitor,beta cell repl,SMARCA2 act,GASC-1 inh,ALR inh,Granule exo inh
CCOC(=O)CC[C@@]1(C(=O)OCC)C[C@@H](CC(=O)NCc2cccc3ccccc23)C(=O)N2CCCC=C21,/,/,-2,/,/,/
Cc1cccc(Cn2cc(COC(=O)NCCc3c[nH]c4ccccc34)nn2)c1,/,/,-1,/,/,/
Cc1ccc(N/C=C(/C#N)c2ccsc2)cc1,-1,-2,5,-5,98*,-1
CC(=O)Nc1ccc(OCC(O)CN2CCN(c3cccc(Cl)c3)CC2)cc1 (configuration not stated),-5,-3,-2,-2,99*,26
N#CC1=C2SCN(c3ccccc3)CN2C(=O)CC1c1cccs1 (configuration not stated),37*,-2,-3,0,-12,2
O=[N+]([O-])c1c(Nc2ccccc2O)cc(Cl)c2nonc12,1,-5,4,10,70,61*
O=C(N/N=C/c1ccc(O)cc1)c1cc(-c2ccccc2)nc2ccccc12,6,1,1,9,30,8
COc1ccc(Cc2c(-c3ccccc3)nc3ccc(Br)cn23)c(C)c1,/,/,2,/,/,-1
CCOC(=O)C1CCCN(S(=O)(=O)c2cc3c(cc2Br)CCN3C(=O)CC)C1 (configuration not stated),/,/,-2,/,/,/
CCCN(C(=O)c1cn(CCC)c2ccccc12)c1ccc(Oc2cccnc2)cc1,/,/,-6,/,/,/
O=C(NC1CC2CCC(C1)N2Cc1nnnn1Cc1ccco1)NC12CC3CC(CC(C3)C1)C2 (configuration not stated),-1,-1,-3,58,80*,-3
COc1cc(/C=C/C(=O)c2ccc3c(c2)OCO3)cc(Cl)c1O,32*,-4,4,4,6,7
C#CCNC(=O)C[C@@H]1C(=O)N(Cc2ccc(OC)cc2)C2=CCN(C(=O)OC(C)(C)C)C[C@]21C(=O)OCC,/,/,-2,/,/,/
C/C(=N\Nc1ccc(F)cc1)c1ccncc1,0,0,3,16,/,1
Cc1ccc(NC2CCCN(C(=O)c3ccc(F)cc3)C2)cc1C (configuration not stated),7,3,-1,1,90*,-4
CCCCNC(=O)C[C@H]1C[C@@]2(C(=O)OCC)CCCC3=C2N(CCC3)C1=O,/,/,4,/,/,/
COc1cc(/C=C2/C(=O)NN(c3ccc(Cl)cc3)C2=O)cc(OC)c1O,19,-2,0,-2,19,2
O=C(NC1CC1)c1sc2cc([N+](=O)[O-])ccc2c1Cl,-5,0,-5,-1,-17,-1
Nc1ccc(SCc2cccnc2)cc1,5,0,-1,16,100*,3
CCc1cc2c(=O)n(Cc3ccco3)c(SCc3c(C)noc3C)nc2s1,-44,-6,-3,-6,99*,18
COc1ccc(OC(F)(F)F)cc1CC1(C)C(=O)Nc2ccc(S(=O)(=O)NC3CCCCC3)cc21 (configuration not stated),/,/,-3,/,/,0
COC(=O)C1=C(C)N(Cc2cccc(C(F)(F)F)c2)C(=NCc2ccc3c(c2)OCO3)NC1c1cccc(Cl)c1 (configuration not stated),/,/,-6,/,/,/
O=c1[nH][nH]c(-c2ccccc2O)c1C(C[N+](=O)[O-])c1cccc(Cl)c1 (configuration not stated),30*,0,-3,-20,/,-5
O=C1NC(=S)S/C1=C\c1ccc(SCc2ccco2)o1,37*,/,/,0,99*,-11
O=C(CSC1=Nc2ccccc2C2CC=NN12)NCc1ccco1 (configuration not stated),/,-5,-4,13,99*,2
SMILES,M18AAP inhibitor,beta cell repl,SMARCA2 act,GASC-1 inh,ALR inh,Granule exo inh
O=Cc1cnc2ccccc2c1-c1ccccc1,12,-3,-2,-4,0,80*
Cn1cccc1CC(=O)NNC(=S)NC(=O)c1ccc(F)cc1,26,-2,0,-9,95*,2
COc1ccccc1C(=O)NC1CCCCN(Cc2ccccc2C)C1=O (configuration not stated),/,/,-2,/,/,/
O=C(CSc1nnc(-c2ccc(Cl)cc2)n1-c1ccccc1)Nc1ccc(Oc2ccccc2)cc1,/,/,-4,/,/,/
Cc1cc(N2CCN(C(=O)OC(C)(C)C)C[C@H]2C)ccc1Br,/,/,-5,/,/,/
CN(C)c1ccc(NC(=O)COC(=O)c2cc(=O)c3ccccc3o2)cc1,11,-1,-2,-10,99*,-1
Cc1oc(-c2ccccc2)nc1CS(=O)CC(=O)N1CCc2ccccc2C1 (configuration not stated),1,2,4,-1,99*,3
COc1ccccc1CNC(=O)COc1cc(O)c2c(c1)OC(C)(C)CC2=O,/,/,2,/,/,2
Cc1n[nH]c(=O)c2c(NC(=O)CSc3nn(-c4ccccc4)c(=S)s3)oc(C)c12,/,-2,-2,3,99*,-1
O=C(Nc1ccccc1)Nc1ccc2snnc2c1,0,-1,2,-1,59,-4
N#Cc1ccsc1NC(=O)CCc1ccccc1,0,-2,5,-21,/,0
COC(=O)CCC(=O)Nc1ccc(Cl)c(Cl)c1,-5,-1,-1,21,-8,-3
COc1ccc(-c2nnc(SCC(=O)N3CCN(c4ccccc4)CC3)o2)cc1OC,3,1,0,6,-14,2
CCCc1cc(=O)[nH]c(SCC(=O)Nc2ccc3c(c2)CCC3)n1,9,1,-4,-4,-2,2
COC(=O)c1ccc(C2C(C(=O)c3ccc(C)o3)=C(O)C(=O)N2c2cc(C)on2)cc1 (configuration not stated),5,-3,1,4,91*,6
Cc1ccc2nc(SCC(=O)Nc3ccc4[nH]c(=O)[nH]c4c3)[nH]c2c1,/,-1,-2,/,/,36
COC1=C(Nc2ccc(O)cc2)C(=O)c2ccccc2C1=O,-12,-3,-2,-3,99*,-2
CCCCOCCCNC(=O)C[C@H]1C[C@@]2(C(=O)OC)C(=C[C@H](C(C)(C)C)O[C@@H]2C)N(Cc2cccc3ccccc23)C1=O,/,/,-4,/,/,/
CCc1cc2c(nc1CC)CCCN2S(=O)(=O)c1c(C)noc1C,/,/,-4,/,/,/
Cc1ccc(NC(=O)CCC(=O)N/N=C/c2ccc(O)cc2)cc1,-1,-4,-2,-15,95*,-5
CN=c1scc(-c2cccs2)n1/N=C/c1ccccc1O,6,0,-11,-6,87*,10
O=C(N[C@@H](Cc1ccccc1)C(=O)CCl)OCc1ccccc1,/,-8,1,2,97*,0
COc1c(O)ccc(/C=C(\C#N)c2nc3ccccc3[nH]2)c1[N+](=O)[O-],0,0,2,0,87*,4
CCCOC(=O)c1ccc(NC(=O)CSC2=Nc3ccccc3C3CC=NN23)cc1 (configuration not stated),-11,-5,-5,-2,97*,1
CCC(=O)Nc1cc(C(=O)OCC(=O)c2ccccc2Cl)ccc1C,-5,-2,0,1,-4,0
CC1CCCCN1CCCNC(=O)c1ccc2c(c1)NC(=O)CN2C (configuration not stated),/,/,7.9*,/,/,6

# High-throughput results (PubChem)
